G9a inh – G9a (human) methyltransferase inhibition; AID 504332; 350,000 compounds, 8.8% hits; Q96KQ7; Potency, µM (doses to about 102 µM), for the others: top-dose activity, negative = inhibition, usual class: inhibitors; G9a H3K9 monomethylation, AlphaScreen, 2 h; further: on the % scale 0 is the no-effect control and ±100 the full control effect; nearly all actives have a fitted effect of over 75% in size
Target sequence (Q96KQ7 913-1193 limits assumed): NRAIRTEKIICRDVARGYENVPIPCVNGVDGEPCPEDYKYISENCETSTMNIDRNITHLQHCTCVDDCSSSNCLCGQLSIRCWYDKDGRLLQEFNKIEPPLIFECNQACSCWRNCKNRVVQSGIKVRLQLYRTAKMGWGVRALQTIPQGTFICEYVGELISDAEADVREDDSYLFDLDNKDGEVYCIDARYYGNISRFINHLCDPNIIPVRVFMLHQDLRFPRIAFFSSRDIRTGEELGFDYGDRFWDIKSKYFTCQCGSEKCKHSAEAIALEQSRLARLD
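Chemiluminescent proximity detection of H3K9 monomethylation, read after 10 min bead incubation in the dark. Reaction: 20 nM G9a, 500 nM biotin-H3K9 peptide, 20 uM SAM cofactor, 2 h, room temperature, following 15 min enzyme-compound preincubation.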
L3MBTL1 block – blocks human L3MBTL1. Potency, µM (titrated, usually from 57.1 µM), without a hit: at the top dose activity, negative = inhibition, most hits filed as inhibitors. Q9Y468. AlphaScreen L3MBTL1–H3K9me1 peptide binding. 230,000 compounds, 0.66% hits; further: on the % scale 0 is the no-effect control and ±100 the full control effect; nearly all actives have a fitted effect of over 60% in size
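Displacement of a biotinylated histone H3(1-15) peptide monomethylated at Lys9 (75 nM) from L3MBTL1 (50 nM) was measured by AlphaScreen after a 30 min room-temperature compound incubation; cefsulodin titration served as intraplate control.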
Sfp inh – inhibitors of Bacillus subtilis Sfp phosphopantetheinyl transferase; Q9F4F7; Biochemical Sfp PPTase activity, qHTS; 310,000 compounds, 3.5% hits; Potency, µM, without a hit: largest response in the series, negative = inhibition, usual class: inhibitors; AID 1490;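 further: the enzyme is Sfp with the accession as filed and its product quenches rhodamine fluorescence; 0% = enzyme reaction without inhibitor and -100% = no enzyme wells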
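With Hepes-Na pH 7.6 buffer containing 10 mM MgCl2, Sfp (15 nM) modified BHQ-2-YbbR (12.5 uM) using rhodamine-CoA (5 uM). Two reads 30 minutes apart at 525/598 nm yielded each well's rate.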
HP1b binding inh – HP1-beta chromodomain-methylated histone interaction inhibition. P83916. AlphaScreen HP1-beta / biotin-H3K9me3 peptide binding. Potency, µM (doses to about 114 µM), without a hit: at the top dose activity change, negative = inhibition, actives largely listed as inhibitors. 390,000 compounds, 0.56% hits; further: nearly all actives have a fitted effect of over 70% in size
Target sequence (P83916 whole entry, looked up): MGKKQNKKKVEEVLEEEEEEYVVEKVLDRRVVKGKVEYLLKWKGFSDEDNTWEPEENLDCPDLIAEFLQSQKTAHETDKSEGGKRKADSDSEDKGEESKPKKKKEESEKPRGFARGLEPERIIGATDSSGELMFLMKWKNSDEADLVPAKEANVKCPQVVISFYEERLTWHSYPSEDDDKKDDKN
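AlphaScreen: HP1-beta (50 nM) preformed 30 min with biotin-H3(1-18)K9me3 peptide (50 nM) in PBS pH 7.4, 0.01% Tween-20. Compound added for 30 min at RT, then streptavidin donor/nickel chelate acceptor beads (10 ug/mL) for 30 min.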
JMJD2A Tudor inh – inhibitors of human JMJD2A Tudor domain; O75164; AlphaScreen JMJD2A-Tudor / H3K4me3 peptide binding; Potency, µM (highest dose often 114 µM), for inactives: top-dose activity change, negative = inhibition, usual class: inhibitors; 390,000 compounds, 4.4% hits; AID 504339; further: on the % scale 0 is the no-effect control and ±100 the full control effect; nearly all actives have a fitted effect of over 50% in size
BAZ2B inh – blocks human BAZ2B | Q9UIF8 | AlphaScreen BAZ2B-H3K14Ac peptide displacement | Potency, µM (doses to about 114 µM), without a hit: at the top dose activity change, negative = inhibition, hits mostly inhibitors | 360,000 compounds, 4.4% hits | AID 504333; further: on the % scale 0 is the no-effect control and ±100 the full control effect; nearly all actives have a fitted effect of over 60% in size
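Inhibition is scored as reduced AlphaScreen emission. The BAZ2B/b-H3(5-23)K14Ac complex (50 nM each) in PBS pH 7.4, 0.01% Tween-20 meets compound (up to 110 uM) for 30 min at RT before bead addition.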
An asterisk follows results filed as active; ? = inconclusive; / = not tested or not shown; ! = a repeat was not active; [ ] = dose if it differs, or a comment. Rows were chosen to be rich in hits. Some 12% of all compounds tested hit in one or more screens of this group. The call rests on the fitted dose curve; in most records, active means well fitted curve in the direction sought with a large enough effect; inconclusive means small, poorly fitted or top-dose-only effect, or another doubt; inactive means no such curve, though single readings can be large; an effect the other way counts as inactive or inconclusive. Potency means the concentration at half of the fitted maximal effect.

SMILES	G9a inh	L3MBTL1 block	Sfp inh	HP1b binding inh	JMJD2A Tudor inh	BAZ2B inh
NC(=O)CC(NC(=O)Cc1ccc(Cl)cc1)c1ccc(NC2CCN(Cc3ccccc3)CC2)c([N+](=O)[O-])c1 (stereo not given)	?	-18%	8%	13%	-29%	?
CC1=C(C(=O)Nc2ccccn2)C(c2ccccc2)n2ncnc2N1 (stereo not given)	-27%[59 µM]	1%	22%	29%	-4%	12%
Oc1ccc(N=Nc2ccccc2C(F)(F)F)c2cccnc12	15%[2.33 µM]	/	22%	2%	10µM*	5.6µM*
Cc1cc(Nc2ccc(O)cc2)ccc1N	-2%[0.501 µM]	-19%	/	11µM*	?	6.3µM*
O=[N+]([O-])c1ccc(NNS(=O)(=O)c2cc(Cl)ccc2Cl)nc1	-7%[0.501 µM]	/	35µM*	-8%	-33%	-19%
CCOC(=O)COn1c(=O)c(-c2ccc(Cl)cc2)[n+]([O-])c2ccccc21	9%	/	16%	26%	-9%	3%
CN(C)/C=C1\C(=O)NN=C1c1ccccc1	50µM*	20%	0%	34%	-3%	-27%
Cc1cccc(N2CCN(C(=O)CCS(=O)(=O)c3ccc(Br)cc3)CC2C)c1 (stereo not given)	25µM*	/	-9%	28µM*	?	32µM*
COc1ccc(NC(=O)CN(C)C(=O)c2ccc(N3CCOCC3)c([N+](=O)[O-])c2)cc1	20%	5%	/	5%	-21%	7%
Cc1ccc(N2CCN(S(=O)(=O)c3ccc4c(c3)CC(=O)N4)CC2)cc1	/	/	/	/	-28%[229 µM]	/
CN1C(=O)/C(=C\c2cc(N=Nc3ccccc3)ccc2O)SC1=S	8.9µM*	-20%	-2%	-65%	40µM*	3.5µM*
CN1C=CC(=C2C=CN(C)C=C2)C=C1	/	/	-11%	/	/	/
COc1ccc(C2/C(=C(\O)c3ccc4c(c3)OCCO4)C(=O)C(=O)N2c2nc(C)c(C(C)=O)s2)cc1 (stereo not given)	45µM*	/	45µM*	7%	-28%	?
COc1ccc(-n2cccc2/C=C2/NC(=O)N(c3cccc(Cl)c3)C2=O)cc1	?	-3%	-12%	21%	-8%	-38%
CCS(=O)(=O)c1ncc(Cl)c(C(=O)Nc2ccc(S(=O)(=O)N3CCCC(C)C3)cc2)n1 (stereo not given)	79µM*	/	?	-5%[57 µM]	?	-24%[57.1 µM]
CCOc1ccc(NC(=O)CN2CCN(CC(=O)Nc3ccccc3OC)CC2)cc1	45µM*	/	1%	43%	-4%	1%
Cn1cccc1-c1nc2ccc(NC(=O)c3ccco3)cc2[nH]1	?	/	10%	?	?	50µM*
CCc1ccc2c(c1)C1(NN=C(c3cccc4ccccc34)S1)C(=O)N2 (stereo not given)	?	?	-3%	/	/	20µM*
CCN1CCN(S(=O)(=O)c2ccc(Cl)c(C(=O)N(CC)Cc3ccccc3)c2)CC1	14µM*	-1%	/	11%	-21%	-29%
Cc1ccc(C(=O)c2cc([N+](=O)[O-])ccc2N2CC(C)OC(C)C2)cc1 (stereo not given)	8%[59 µM]	-8%	10%	-1%	?	-32%
CN1C=CC=C/C1=C1\SC(=S)N(c2ccccc2)C1=O	18µM*	-5%	25µM*	-35%	-34%	?
Cc1cc(=O)oc2c(C(=O)/C=C/c3ccccc3)c(O)ccc12	-23%[2.33 µM]	/	12%	49%	-16%[11.4 µM]	-5%
COc1ccc(-c2csc(Nc3ccccc3)[n+]2Cc2ccccc2)cc1	16µM*	-7%	-15%	?	-3%	/
CCc1ccc(C(=O)NC(Cc2c[nH]c3ccccc23)C(=O)OCC(=O)c2ccc(Br)cc2)cc1 (stereo not given)	-26%[59 µM]	/	/	8%	-21%	-10%
Cc1cc(C)cc(NC(=O)CSc2nccn2C2CCCC2)c1	?	/	/	16%	-29%	?
SMILES	G9a inh	L3MBTL1 block	Sfp inh	HP1b binding inh	JMJD2A Tudor inh	BAZ2B inh
CC(C)c1ccc(OCC(=O)N2CCc3ccccc3C2)cc1	?	2%	7%	97%	25%	7%
COC(=O)/C=c1\sc2ncnn2c1=O	3.2µM*	6%	10µM*	?	20µM*	11%
CCCn1c(-c2ccc(F)cc2)nc2c(NCCCCN(C)C)nc(C)nc21	/	/	23%	/	/	/
OCCNC1=NCCN1	-46%[12.7 µM]	-1%	5%	17%	1%	-32%
COCCN1C2=C(C(=O)CC(C)(C)C2)C(c2ccc(OC)c(OC)c2)C2=C1CC(C)(C)CC2=O	40%	2%	13%	24%	3%	1%
COc1cc(CNn2c(C)n[nH]c2=S)cc(Br)c1OCC(=O)NC(C)(C)C	4µM*	3%	-6%	26%	?	-8%
COc1ccc2cc3c(N)nn(C(=O)c4ccc(F)cc4)c3nc2c1	/	/	-15%	37%	-17%	-14%
CN1CCN(c2ccccc2NC(=O)c2ccc(-c3ccc(Cl)cc3Cl)o2)CC1	45µM*	/	56µM*	4%	?	?
COc1cc(C(=S)N2CCOCC2)ccc1OC(=O)c1ccccc1[N+](=O)[O-]	/	-10%	-15%	-13%	?	-12%
O=C(c1ccc(F)cc1)N1CCN(c2ccc([N+](=O)[O-])cc2-n2cccc2)CC1	50µM*	/	8%	-37%	?	?
CCC(=O)NNc1ccc(Br)cc1	?	/	-5%	33%	-1%	-11%
Cc1ccc(-c2csc3nc(SCC(=O)Nc4ccc(Cl)c(C(=O)O)c4)[nH]c(=O)c23)cc1	28µM*	/	-14%	0%[57 µM]	-28%	?
O=C(O)c1ccc(COc2ccc3ccccc3c2/C=C2/NC(=O)N(c3ccccc3)C2=O)cc1	/	-6%	-30%	8%	-35%	-36%
COc1ccccc1NC(=O)c1ccc(CN2C(=O)C(C)=C(c3ccc(C)c(C)c3)S2(=O)=O)cc1	10%[59 µM]	/	/	21%	-6%	-18%
COc1ccc(S(=O)(=O)N2CCN(C(=O)c3ccc4ccccc4n3)CC2)cc1	?	-8%	/	37%	-6%	-30%
Nc1nc(SCC(=O)c2cc(F)ccc2F)n[nH]1	40µM*	-10%	0%	1%	-25%	-21%
Cc1ccc(NC(=O)c2cnn(-c3ccc(C)c(C)c3)c2C2CCN(C(=O)OC(C)(C)C)CC2)c(C)c1	13%[59 µM]	/	/	52%	-29%	5%
CCOc1ccc(C(=O)NCc2ccc3c(c2)CCN3C(=O)c2ccc(Cl)cc2)cc1	-3%[59 µM]	/	/	38%	-6%	-16%

Assay outcomes (PubChem)
